Assay results as given in the supplement of paper PMC4466236.
Over roughly 33,000 sequences, “E-score (dimensionless, -0.5 to 0.5)” has its median near -0.058; the highest 2% begin near 0.35. This is one part of a sample in which the highest values are shown more often than they occur.

tested on: MvaT; assay: PBM 8-mer E-score (mean of HK and ME arrays) (E-score (dimensionless, -0.5 to 0.5)); higher = stronger relative binding preference
Procedure, shortened: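 Full-length P. aeruginosa MvaT, with glutathione S-transferase fused to its N-terminus (cloned into pTH6838 by isothermal assembly), was tested by protein binding microarray using a previously described protocol. Two universal double-stranded 60-mer arrays (ME and HK) were used, each with a constant 25-mer primer region and a variable 35-mer region covering all 8-mers. The rank-based 8-mer E-score (-0.5 to 0.5) is the mean of the two arrays, parsed with a custom Python script.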

Row | Sequence | PBM 8-mer E-score
1 | TCATGTAA | 0.119
2 | AAAACATT | 0.225
3 | ATCTTCCC | -0.117
4 | ATTTATTA | 0.434
5 | ATAAAAGA | 0.263
6 | ATAATCTC | 0.337
7 | TACAATAA | 0.328
8 | GCTTATAC | 0.166
9 | TCCTAACA | 0.0526
10 | ACTTAAAA | 0.226
11 | GTATTATA | 0.437
12 | AGTGCGCA | 0.13
13 | AATAACGA | 0.326
14 | AATGTAAC | 0.267
15 | GAATACTA | 0.212
16 | CACAATAA | 0.351
17 | ACAATTTA | 0.353
18 | CGAAATTC | 0.192
19 | ATAAATTA | 0.42
20 | CGTGAGAA | 0.0476
21 | CAAGCCTG | -0.209
22 | CGTCCAGA | -0.16
23 | TAGTTAAA | 0.273
24 | AGAAGTTC | 0.223
25 | AATTATGA | 0.317

Row | Sequence | PBM 8-mer E-score
26 | GTATTTCA | 0.223
27 | ATAATTCA | 0.325
28 | AGCTCGGA | -0.141
29 | AACTGGGG | -0.149
30 | GCTCAAAC | 0.0144
31 | CTTATTGC | 0.178
32 | CCGTAGGA | -0.216
33 | CACTTGTA | 0.139
34 | ATAAACTG | 0.175
35 | AGATGAGA | 0.0308
36 | AGTGTCTC | -0.00692
37 | AGTTAATA | 0.406
38 | TAAGTTCA | 0.353
39 | TAATTATA | 0.462
40 | ACTATATC | 0.268
41 | GCCTCGTA | -0.109
42 | AATACATT | 0.374
43 | AGTCGACG | -0.209
44 | ATGATATG | 0.199
45 | GGTTTAAA | 0.31
46 | GTTTAAGA | 0.246
47 | ACTATTAG | 0.26
48 | GCTTAATA | 0.352
49 | ACTATTTG | 0.258
50 | ATTTTAAA | 0.383

Row | Sequence | PBM 8-mer E-score
51 | CCTATAAA | 0.211
52 | CATGATGC | -0.011
53 | TCAATAAA | 0.22
54 | AATAAAGT | 0.372
55 | AACAGTGT | 0.123
56 | TCATTAAA | 0.228
57 | CTAATGTA | 0.23
58 | ATAAAAAG | 0.348
59 | AATATACA | 0.413
60 | GATTGAAA | 0.12
61 | CGTAATTA | 0.31
62 | GTAATTCA | 0.191
63 | ATTTATCC | 0.286
64 | ATTGAAAT | 0.27
65 | ATTACCGA | 0.0931
66 | GATAACTA | 0.198
67 | CGAATAAG | 0.122
68 | CTGTGCTA | -0.0139
69 | GACACACA | 0.101
70 | CAATAAAC | 0.254
71 | CTATTTTA | 0.261
72 | AATAATCC | 0.26
73 | GAATTTAA | 0.264
74 | CGTATAAC | 0.113
75 | CAATTTTA | 0.293

Row | Sequence | PBM 8-mer E-score
76 | GCGGGTTA | 0.0558
77 | ATAATACC | 0.333
78 | TGCAGGCA | -0.0892
79 | CATATAGC | 0.0736
80 | ATAAATCG | 0.255
81 | ATATAACG | 0.406
82 | AGTTCGAT | 0.171
83 | ATCATATG | 0.241
84 | AGATATTC | 0.209
85 | AAATAACG | 0.331
86 | AAGTATTC | 0.161
87 | CACGTCTC | -0.173
88 | AAAAGTAA | 0.28
89 | CAACAATA | 0.289
90 | GTAACTGA | 0.199
91 | GGTATAGA | 0.08
92 | ATACACAG | 0.0306
93 | CACATAAG | 0.122
94 | GCGCGTAC | -0.156
95 | AGGCATAA | -0.0265
96 | ACAGATGA | -0.0583
97 | AAAAAGGT | -0.0123
98 | CTATATGC | 0.227
99 | AGTCCCGC | -0.186
100 | GACCCAGC | -0.26

Row | Sequence | PBM 8-mer E-score
101 | CTAAATTA | 0.336
102 | CTCCTAAA | -0.112
103 | AACCCAGT | -0.0508
104 | CTTGCAAG | 0.114
105 | ATATTAGC | 0.352
106 | CACTTAAA | 0.0563
107 | CTATAGTC | -0.0729
108 | ATAAATAT | 0.44
109 | ACTCTGGC | -0.165
110 | ACACAGGC | -0.0277
111 | GATATGAA | 0.156
112 | CCTATACA | 0.116
113 | GAAAATAC | 0.134
114 | CAAACCTA | 0.0792
115 | ATGACATG | -0.0134
116 | CAGTTAAC | 0.221
117 | GAGATAAC | 0.0136
118 | AATAACAT | 0.32
119 | AATAATGT | 0.408
120 | GATAGTAA | 0.284
121 | AACTACGG | 0.0587
122 | GGGAACTA | -0.0248
123 | GGACTTTA | -0.06
124 | AACGCCAG | -0.15
125 | ATATTCTA | 0.348

Row | Sequence | PBM 8-mer E-score
126 | AAAGAGTC | 0.0357
127 | GCATTAAC | 0.114
128 | CGTATTAG | 0.0961
129 | AAAATTAA | 0.387
130 | CGTTCAAG | -0.0745
131 | GCGATATA | 0.361
132 | AGGAATTA | 0.226
133 | ATATCGTA | 0.207
134 | ATCCGTTC | -0.0995
135 | CAGGATGG | -0.189
136 | AAAATTTA | 0.311
137 | AACATAAT | 0.371
138 | ACACTAAT | 0.345
139 | AACCTGGA | -0.275
140 | CAACTTTA | 0.297
141 | AAAACTTA | 0.386
142 | ATATAAAA | 0.431
143 | GGTATACA | 0.201
144 | CTCTATAC | 0.00646
145 | ACAAGGTA | -0.0731
146 | GTATTTAA | 0.368
147 | AATTACTA | 0.323
148 | AACTTAGT | 0.289
149 | ACTTTTAT | 0.363
150 | CACTTTCA | 0.136

Row | Sequence | PBM 8-mer E-score
151 | AAATATGG | 0.278
152 | GATAATGA | 0.225
153 | GGTTAAAC | 0.0681
154 | CATGTCAG | -0.042
155 | AGTATATG | 0.351
156 | AAATACTA | 0.383
157 | AGTTTTAT | 0.351
158 | AGCTGGTA | -0.107
159 | ATTTTTCC | 0.0867
160 | AGGTATAA | 0.291
161 | CAACTTAA | 0.31
162 | ATAACTAC | 0.272
163 | AAAGTATA | 0.41
164 | GATATCTA | 0.267
165 | GTAGTGTA | 0.0767
166 | CCAACCGA | -0.0134
167 | AAAATTAG | 0.162
168 | ATAGTGTG | 0.179
169 | ACTTAGAG | 0.106
170 | AAATATAA | 0.442
171 | TACCATAA | 0.271
172 | CCAGATAA | 0.165
173 | ACAACTTG | 0.237
174 | ATCAGTCG | -0.0941
175 | AAGAGACT | -0.04

Row | Sequence | PBM 8-mer E-score
176 | ATCCGAGG | -0.119
177 | CCAATTCA | -0.0716
178 | TATTTTAA | 0.41
179 | AAAAAGTA | 0.154
180 | AAACTTTG | 0.317
181 | AACTTTCG | 0.255
182 | GGGCCCTA | -0.218
183 | AATATGAT | 0.345
184 | ATATAAGC | 0.311
185 | AAAGTTCA | 0.322
186 | CCGCAAGA | -0.078
187 | CATTAAGG | 0.0854
188 | AAGTAGGT | 0.0927
189 | AGGCCATG | -0.221
190 | CCACCGTC | -0.258
191 | ATTACTTC | 0.348
192 | AATAACCC | 0.226
193 | AATTTAAC | 0.31
194 | CTTTAAAA | 0.287
195 | TAATGTAA | 0.373
196 | GGATAATA | 0.403
197 | ATATGTCG | 0.22
198 | GTAATTAA | 0.343
199 | GAAGTTAA | 0.317
200 | CAATATGA | 0.244

Row | Sequence | PBM 8-mer E-score
201 | TCATGACA | -0.0413
202 | TAATAAAA | 0.389
203 | CATAAAAA | 0.179
204 | AGCAAAAA | 0.0929
205 | CGGTTATA | 0.224
206 | ATAACTCG | 0.255
207 | AGTATAAC | 0.36
208 | GGCGGAAC | -0.146
209 | GTTTAAAC | 0.406
210 | ACTACTTC | 0.117
211 | GGGTGCAA | -0.0874
212 | CGCACCCC | -0.26
213 | ACAAATAG | 0.268
214 | TAACTTAA | 0.406
215 | ATCGGCGC | -0.104
216 | TAACATTA | 0.374
217 | CGAAATAA | 0.374
218 | ACTTAAAG | 0.159
219 | AACGCGGA | -0.163
